Measurements: PubChem BioAssay
Activity calls are given as the source filed them. How the calls were made is not given here.

test: Brca1-Bard1 BiLC signal decrease – luminescence, single concentration, counter-screen for Mdm2/MdmX interaction inhibitor project, confirmation (AID 504668); settings: Brca1/Bard1 bimolecular luciferase complementation counterscreen, at 8 µM, hits give high values

Compound	inhibition
O=C(C[C@H]1C[C@H](C(=O)N2CCCCC2)[C@@]2(CCc3ccccc3)c3[nH]c4ccc(Cl)cc4c3CCN2C1=O)NCc1cccc(C(F)(F)F)c1	34% (active)
C/C(=N\NC(=O)c1cccc2ccccc12)c1ccccn1	29.9% (active)
CCCCCCCCCCC[N+](C)(C)CC/C=C1/c2ccccc2Sc2ccc(Cl)cc21	28.6% (active)
CCN1CCN(CCNC(=O)c2ccc(/C=C3/Sc4ccccc4N(Cc4cccc(C)c4)C3=O)cc2)CC1	27.6% (active)
CC(=O)OC[C@H]1O[C@@H](n2ncc(=O)[nH]c2=O)[C@H](OC(C)=O)[C@@H]1OC(C)=O	31.6% (active)
CN(Cc1ccccc1)C(=O)c1ccc(NC(=O)C2CCN(C(=O)OC(C)(C)C)CC2)cc1	31.6% (active)
O=C(N/N=C(\Cc1ncc[nH]1)c1ccccc1)c1cccnc1	33.1% (active)
FC(F)(F)c1cccc(NC(=S)N(CCCN2CCCC2)Cc2cccn2Cc2ccc(Cl)cc2)c1	30.3% (active)
O=C(CCl)Nc1cn(-c2ccccc2)nc1-c1ccc(F)cc1	32.9% (active)
CC(C)C(=O)N1CCN(c2ccc(NC(=O)c3ccc([N+](=O)[O-])o3)cc2)CC1	23.4% (active)
O=C(N/N=C/c1ccc(O)cc1O)c1ccc(CN2C(=O)c3cccc4cccc2c34)cc1	29.2% (active)
Cc1ccc(CSC(Nc2ccc(F)cc2)=C(C#N)C#N)cc1	24.3% (active)
COc1ccc(C(=O)Nc2nc3c(s2)CCCC3)cc1S(=O)(=O)N1CCCc2ccccc21	23.4% (active)
Oc1c(Cl)cc(Cl)c(Cl)c1Cc1c(O)c(Cl)cc(Cl)c1Cl	26.8% (active)
CCCCC(=O)NC(c1ccc(N(C)C)cc1)c1ccc2cccnc2c1O (stereo not given)	23.7% (active)
CCOc1ccc(C(=O)N/N=C(\c2ccccc2)c2ccccn2)cc1	30.1% (active)
CC(=O)NC(c1cc(Cl)c2cccnc2c1O)C1CC1 (stereo not given)	33.4% (active)
Oc1ccccc1/C=N/Nc1nccnc1Cl	30.8% (active)
CN1CCN(C(=O)CCCN2C(=O)/C(=C/c3cccc(Br)c3)SC2=S)CC1	29.2% (active)
CCCOCc1ccc(O)c2ncccc12	27.6% (active)

Compound	inhibition
CC[C@]1(c2ccccc2OC)ON(c2ccccc2C(F)(F)F)C1=O	34.6% (active)
C/C(=N\NC(=O)C1CCCN(S(=O)(=O)c2ccccc2)C1)c1ccccn1 (stereo not given)	35.2% (active)
CC(=O)NC(c1ccc(C)cc1)c1cc([N+](=O)[O-])c2cccnc2c1O (stereo not given)	25% (active)
COc1ccc([N+](=O)[O-])cc1NC(=S)NC(NC(=O)C(c1ccccc1)c1ccccc1)C(Cl)(Cl)Cl (stereo not given)	29.2% (active)
C=C1C(=O)C=C[C@]2(C)C[C@@H]3OC(=O)[C@](C)(O)[C@H]3C[C@@H]12	25.4% (active)
Cc1nnnn1/C(=C\c1ccccc1)C(=O)OCC(=O)Nc1cccc(S(=O)(=O)N(C)C)c1	34% (active)
CCOC(=O)CSC1=NC(=O)/C(=C/c2ccc(OC)cc2)S1	32.1% (active)
C=C(C(=O)Oc1ccccc1C(C)(C)C)c1ccccc1	34% (active)
COc1ccccc1C(NC(C)=O)c1cc(Cl)c2cccnc2c1O (stereo not given)	31.2% (active)
Clc1cc2cccnc2c2ncccc12	31.6% (active)
CC(=O)/C(C#N)=C1\NC(=O)C(Cc2ccccc2Cl)S1 (stereo not given)	30.1% (active)
CCN(CC)Cc1c(O)ccc2c1O/C(=C\C=C\c1ccccc1)C2=O	25.3% (active)
Cc1sc2ncn(CC(=O)NCCCC(=O)Nc3ccc(C(C)C)cc3)c(=O)c2c1C	29.2% (active)
CCN(CC)c1ccc(/C=N/NC(=O)CCC(=O)NCc2ccccc2)c(O)c1	33.7% (active)
COc1ccccc1-c1cc(C(F)(F)F)nc(S(=O)(=O)CCCC(=O)Nc2cc(C)on2)n1	32.8% (active)
C/C(=N\NC(=O)c1cc(-c2cccs2)nc2ccccc12)c1ccccn1	28.3% (active)
CCCCCCCCCC(=O)N[C@@H]1c2cc(OC)c(OC)cc2C[C@H]1OCc1ccccc1	35.8% (active)
N#Cc1c2ccc(O)cc2n2ccccc12	35.2% (active)
CCOC(=O)N1C(=O)[C@@](c2ccc(Cl)cc2)(C(C)C)N1C(=O)OCC	33.2% (active)
COc1cc(NS(=O)(=O)c2ccc(N/C=C(\C#N)c3nc4cc(Cl)ccc4o3)cc2)nc(OC)n1	35.2% (active)
